Experiment [1] can be described thus: ATG_GLI_CIS: Attagene CIS-FACTORIAL HepG2 Assay for human Zinc Finger Protein GLI1 (AID 2282945). The conditions noted are these: HepG2, Attagene cis-factorial reporter mRNA, GLI element; actives raise or lower the signal. A digest of the protocol:
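Bidirectional curve fits relative to DMSO, using reporter mRNA levels from RT-PCR plus capillary electrophoresis. Cells were HepG2 transiently carrying cis-regulated reporter constructs, harvested 24 h after dosing.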

A short description of experiment [2]: ATG_ISRE_CIS: Attagene CIS-FACTORIAL HepG2 Assay for human Interferon Regulatory Factor 1 (IRF1) binding to an Interferon-Stimulated Response Element (ISRE) (AID 2282948). The conditions noted are these: HepG2 ISRE cis-reporter (Attagene), mRNA transcription readout; actives raise or lower the signal. Summed up: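 Transiently transfected HepG2 cells carrying cis-element reporter units, dosed 24 hours. Reporter mRNA quantified by RT-PCR, fluorescent primer extension, HpaI digestion and capillary electrophoresis. Bidirectional fitting relative to DMSO.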

Experiment [3] is described as follows: ATG_M_32_CIS: Attagene CIS-FACTORIAL HepG2 Assay for M32 Transcription Factor (Internal Marker) (AID 2282949).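 Further: background control marker of the multiplexed CIS panel rather than a real target.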 The conditions noted are these: HepG2 Attagene cis-factorial M32 reporter, mRNA; actives raise or lower the signal. Summed up:
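Internal background marker read-out: RT-PCR/capillary electrophoresis fluorescence of reporter transcripts from transiently transfected HepG2 cells after 24 h chemical exposure. Activity fitted bidirectionally relative to DMSO negative control.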

A short description of experiment [4]: ATG_M_06_CIS: Attagene CIS-FACTORIAL HepG2 Assay for M06 Transcription Factor (Internal Marker) (AID 2282950). To be noted: HepG2 Attagene CIS-FACTORIAL M06 internal marker reporter; actives raise or lower the signal. A digest of the protocol:
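Internal background marker within multiplexed cis-reporter HepG2 system. Cells transiently transfected, dosed 24 h; reporter mRNA measured by RT-PCR, HpaI digestion and capillary electrophoresis. Bidirectional fit relative to DMSO.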

For experiment [5], the target named is Hepatocyte nuclear factor 6 (Homo sapiens) (UniProt Q9UBC0). The experiment is described as follows: ATG_HNF6_CIS: Attagene CIS-FACTORIAL HepG2 Assay for human Hepatocyte Nuclear Factor 6 (HNF6) (AID 2282952). The conditions noted are these: HepG2 Attagene cis-factorial HNF6 reporter transcription; actives raise or lower the signal. A digest of the protocol:
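HepG2 cells transiently transfected with cis-element-driven multiplexed reporter units measuring endogenous transcription factor activity. After 24 h exposure, reporter mRNA quantified by RT-PCR, FAM-labelled fragments and capillary electrophoresis; bidirectional fitting versus DMSO.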

Experiment [6] is described as follows: ATG_MRE_CIS: Attagene CIS-FACTORIAL HepG2 Assay for human Metal Responsive Element (MRE) (AID 2282954). To be noted: HepG2 MRE cis-reporter transcription, Attagene multiplex; actives raise or lower the signal. Summed up:
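After a 24 h chemical exposure, transiently transfected HepG2 cells yield RNA whose reporter sequences are amplified, FAM-labelled and sized by capillary electrophoresis. Curves are fitted bidirectionally relative to DMSO.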

Experiment [7] can be described thus: ATG_PBREM_CIS: Attagene CIS-FACTORIAL HepG2 Assay for human Phenobarbital-responsive Enhancer Module (PBREM) (AID 2282955). The conditions noted are these: HepG2 PBREM cis-reporter, Attagene multiplexed transcription; actives raise or lower the signal. Summed up:
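HepG2, transient MRTU transfection, 24 h dosing; RNA → oligo(dT) RT → PCR → 6-FAM extension → HpaI → CE. Bidirectional fit vs DMSO.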

The target in experiment [8] is Paired box protein Pax-6 (Homo sapiens) (UniProt P26367). The experiment is described as follows: ATG_Pax6_CIS: Attagene CIS-FACTORIAL HepG2 Assay for human Paired Box 6 (PAX6) (AID 2282956). To be noted: HepG2 CIS-FACTORIAL PAX6 reporter transcription, RNA readout; actives raise or lower the signal. Summed up: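 HepG2 cells transiently transfected with cis-promoter-driven multiplexed reporter units sensing endogenous transcription factor activity; 24 h chemical exposure. Reporter mRNA quantified by RT-PCR, 6-FAM labelling, HpaI digestion and capillary electrophoresis; bidirectional fit versus DMSO baseline.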

A short description of experiment [9]: ATG_PXRE_CIS: Attagene CIS-FACTORIAL HepG2 Assay for human Pregnane X Receptor Element (PXRE) (AID 2282957). To be noted: HepG2 Attagene CIS-FACTORIAL PXRE reporter, mRNA; actives raise or lower the signal. A digest of the protocol: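 HepG2 cells transiently transfected with cis-element-driven multiplexed reporter units; after 24 h chemical exposure, reporter mRNA measured by RT-PCR, 6-FAM labelling, HpaI digestion and capillary electrophoresis. Bidirectional fitting relative to DMSO.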

Experiment [10] in a line: ATG_RORE_CIS: Attagene CIS-FACTORIAL HepG2 Assay for human RAR-related Orphan Receptor Element (RORE) (AID 2282959). The conditions noted are these: HepG2 Attagene cis-factorial RORE reporter, mRNA; actives raise or lower the signal. A digest of the protocol: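 Multiplexed reporter assay measuring mRNA induction from a cis promoter element in transiently transfected HepG2 cells after 24 h treatment. Detection via RT-PCR and capillary electrophoresis fluorescence; DMSO serves as baseline.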

Experiment [11] can be described thus: ATG_Sox_CIS: Attagene CIS-FACTORIAL HepG2 Assay for human SRY-box transcription factor (SOX) (AID 2282960). To be noted: HepG2 Attagene cis-factorial SOX reporter, mRNA; actives raise or lower the signal. Summed up: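 Cells were transfected with reporter constructs under cis-regulatory promoters, then exposed to chemicals for 24 h. Reporter transcripts were quantified by fluorescence after RT-PCR and capillary electrophoresis; activity was fitted in both directions against DMSO.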

In experiment [12] the target is Transcription factor Sp1 (Homo sapiens) (UniProt P08047). The experiment is described as follows: ATG_Sp1_CIS: Attagene CIS-FACTORIAL HepG2 Assay for human Specificity Protein 1 (Sp1) (AID 2282961). To be noted: HepG2 Sp1 cis-reporter transcription, actives raise or lower the signal. A digest of the protocol: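 Measures mRNA induction of an Sp1-linked reporter in HepG2 cells 24 h post-dosing. Multiplexed reporters read by RT-PCR and capillary electrophoresis; DMSO serves as negative control and baseline.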

Experiment [13] is described as follows: ATG_SREBP_CIS: Attagene CIS-FACTORIAL HepG2 Assay for human Sterol Regulatory Element Binding (SREBP) (AID 2282962). To be noted: HepG2 Attagene cis-factorial SREBP reporter, mRNA; actives raise or lower the signal. A digest of the protocol: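 HepG2 cells transiently transfected with multiplexed cis-promoter reporter units sensing endogenous transcription factors; reporter mRNA measured 24 h after dosing by RT-PCR, 6-FAM labeling, HpaI digestion and capillary electrophoresis. Bidirectional fit versus DMSO.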

The target in experiment [14] is Signal transducer and activator of transcription 3 (Homo sapiens) (UniProt P40763). Description: ATG_STAT3_CIS: Attagene CIS-FACTORIAL HepG2 Assay for human Signal Transducer and Activator of Transcription 3 (STAT3) (AID 2282963). The conditions noted are these: HepG2, Attagene cis-factorial STAT3 reporter transcription; actives raise or lower the signal. A digest of the protocol: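 After a 24 h compound incubation, total RNA from MRTU-transfected HepG2 cells was converted to cDNA and reporter sequences PCR-amplified, labelled and profiled by capillary electrophoresis. Gain and loss of signal were referenced to DMSO.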

Experiment [15] in a line: ATG_TA_CIS: Attagene CIS-FACTORIAL HepG2 Assay for human TA Basal Promoter (AID 2282964). To be noted: HepG2 Attagene CIS-factorial TA basal promoter reporter; actives raise or lower the signal. A digest of the protocol:
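HepG2 cells transiently transfected with multiple reporter units under cis promoter elements, reporting endogenous transcription factor activity; this endpoint tracks the TA basal promoter as background control. Reporter mRNA after 24 h dosing measured by RT-PCR/capillary electrophoresis; bidirectional fits versus DMSO.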

Experiment [16] is described as follows: ATG_GRE_CIS: Attagene CIS-FACTORIAL HepG2 Assay for human Glucocorticoid Response Elements (GRE) (AID 2282947). To be noted: HepG2 GRE cis-reporter, Attagene multiplex mRNA; actives raise or lower the signal. A digest of the protocol:
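Assay uses human hepatoma HepG2 cells transfected with cis-promoter reporter units, exposed 24 h. mRNA from reporters detected by RT-PCR plus capillary electrophoresis; DMSO serves as negative control and baseline.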

The target of experiment [17] is Hypoxia-inducible factor 1-alpha (Homo sapiens) (UniProt Q16665). Description: ATG_HIF1a_CIS: Attagene CIS-FACTORIAL HepG2 Assay for human Hypoxia Inducible Factor 1 (HIF1A) (AID 2282951). The conditions noted are these: HepG2 Attagene cis-factorial HIF1a reporter transcription; actives raise or lower the signal. A digest of the protocol:
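HepG2, transient cis-reporter library, 24 h dosing. RNA → RT (oligo dT) → PCR → 6-FAM primer extension → HpaI → CE. Bidirectional curve fit vs DMSO.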

Experiment [18] concerns the target Heat shock factor protein 1 (Homo sapiens) (UniProt Q00613). The experiment is described as follows: ATG_HSE_CIS: Attagene CIS-FACTORIAL HepG2 Assay for human Heat Shock Transcription Factor 1 (HSE) (AID 2282953). To be noted: HepG2 HSE cis-reporter, Attagene RNA transcription; actives raise or lower the signal. Summed up:
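HepG2 cells transfected with cis-promoter reporter units sensing endogenous transcription factor activity; reporter mRNA quantified 24 h post-dose by RT-PCR and capillary electrophoresis of 6-FAM-labelled products. Bidirectional fitting against DMSO.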

Experiment [19] is described as follows: ATG_PPRE_CIS: Attagene CIS-FACTORIAL HepG2 Assay for human Peroxisome Proliferator-activated Response Element (PPRE) (AID 2282958). The conditions noted are these: HepG2 PPRE cis-element reporter, Attagene transcription factor profiling; actives raise or lower the signal. A digest of the protocol: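 Transcript-level reporter induction in transfected HepG2 cells after 24 h chemical exposure, quantified by fluorescence from RT-PCR products separated by capillary electrophoresis.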

The target in experiment [20] is Bile acid receptor (Homo sapiens) (UniProt Q96RI1). Description: ATG_IR1_CIS: Attagene CIS-FACTORIAL HepG2 Assay for human Nuclear Receptor Subfamily 1 Group H Member 4 (NR1H4), IR1 submotif (AID 2282946). The conditions noted are these: IR1 reporter transcription, actives raise or lower the signal. A digest of the protocol: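 Cells (human HepG2) carry transiently transfected cis-promoter reporter transcription units. Compounds are incubated 24 h, total RNA is reverse-transcribed and amplified, and labelled fragments are resolved by capillary electrophoresis. Curves use DMSO as baseline.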

Active and inactive are the calls of the source. How the source made its calls: active means hit-call score of the fitted dose curve at least 0.9, where 1 is the maximum; inactive means score below 0.9.

Hepatocyte nuclear factor 6 (Homo sapiens), sequence (Q9UBC0 whole entry, looked up, the tested form may be a part): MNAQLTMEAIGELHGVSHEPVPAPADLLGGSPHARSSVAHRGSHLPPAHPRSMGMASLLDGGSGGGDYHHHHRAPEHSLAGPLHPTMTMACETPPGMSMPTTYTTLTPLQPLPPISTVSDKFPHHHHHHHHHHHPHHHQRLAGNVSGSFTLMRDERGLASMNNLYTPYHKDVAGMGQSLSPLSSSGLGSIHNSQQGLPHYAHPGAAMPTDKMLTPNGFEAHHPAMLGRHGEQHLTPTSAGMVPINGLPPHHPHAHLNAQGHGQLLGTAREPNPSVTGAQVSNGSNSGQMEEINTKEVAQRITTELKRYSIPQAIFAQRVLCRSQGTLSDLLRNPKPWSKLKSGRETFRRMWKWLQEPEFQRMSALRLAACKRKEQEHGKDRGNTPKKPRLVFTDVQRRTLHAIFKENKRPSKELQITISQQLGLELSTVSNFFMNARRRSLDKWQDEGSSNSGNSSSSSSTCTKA
Paired box protein Pax-6 (Homo sapiens), sequence (P26367 whole entry, looked up): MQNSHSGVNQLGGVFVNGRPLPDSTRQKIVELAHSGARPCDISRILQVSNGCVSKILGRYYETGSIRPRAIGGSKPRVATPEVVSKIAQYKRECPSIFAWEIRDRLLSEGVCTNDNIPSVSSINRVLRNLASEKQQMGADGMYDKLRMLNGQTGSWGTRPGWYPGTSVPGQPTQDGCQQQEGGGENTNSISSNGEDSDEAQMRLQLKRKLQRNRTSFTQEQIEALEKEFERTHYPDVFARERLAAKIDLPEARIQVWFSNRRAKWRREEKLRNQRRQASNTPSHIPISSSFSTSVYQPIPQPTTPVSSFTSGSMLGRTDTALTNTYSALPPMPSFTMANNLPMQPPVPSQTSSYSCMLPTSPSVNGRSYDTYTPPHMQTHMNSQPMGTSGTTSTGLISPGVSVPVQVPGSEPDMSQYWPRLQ
Transcription factor Sp1 (Homo sapiens), sequence (P08047 whole entry, looked up): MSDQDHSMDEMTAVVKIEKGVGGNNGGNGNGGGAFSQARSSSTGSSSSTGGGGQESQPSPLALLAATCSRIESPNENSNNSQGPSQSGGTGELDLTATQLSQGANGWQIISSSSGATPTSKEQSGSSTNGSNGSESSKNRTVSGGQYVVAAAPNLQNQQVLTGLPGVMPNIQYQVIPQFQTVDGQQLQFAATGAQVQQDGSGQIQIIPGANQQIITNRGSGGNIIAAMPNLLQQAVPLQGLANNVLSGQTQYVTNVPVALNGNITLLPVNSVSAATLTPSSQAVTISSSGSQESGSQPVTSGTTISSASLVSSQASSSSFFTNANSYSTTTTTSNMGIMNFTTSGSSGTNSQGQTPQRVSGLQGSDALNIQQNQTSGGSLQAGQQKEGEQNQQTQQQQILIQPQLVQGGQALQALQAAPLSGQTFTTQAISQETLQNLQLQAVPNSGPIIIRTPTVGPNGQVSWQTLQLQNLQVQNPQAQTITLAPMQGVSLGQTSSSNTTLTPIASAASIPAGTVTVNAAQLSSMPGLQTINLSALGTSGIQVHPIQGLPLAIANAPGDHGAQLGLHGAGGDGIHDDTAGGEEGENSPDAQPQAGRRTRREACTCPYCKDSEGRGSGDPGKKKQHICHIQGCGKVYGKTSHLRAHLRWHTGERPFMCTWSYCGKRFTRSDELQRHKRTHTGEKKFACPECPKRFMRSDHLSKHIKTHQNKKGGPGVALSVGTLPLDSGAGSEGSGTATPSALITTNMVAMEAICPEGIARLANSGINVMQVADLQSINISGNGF
Heat shock factor protein 1 (Homo sapiens), sequence (Q00613 whole entry, looked up): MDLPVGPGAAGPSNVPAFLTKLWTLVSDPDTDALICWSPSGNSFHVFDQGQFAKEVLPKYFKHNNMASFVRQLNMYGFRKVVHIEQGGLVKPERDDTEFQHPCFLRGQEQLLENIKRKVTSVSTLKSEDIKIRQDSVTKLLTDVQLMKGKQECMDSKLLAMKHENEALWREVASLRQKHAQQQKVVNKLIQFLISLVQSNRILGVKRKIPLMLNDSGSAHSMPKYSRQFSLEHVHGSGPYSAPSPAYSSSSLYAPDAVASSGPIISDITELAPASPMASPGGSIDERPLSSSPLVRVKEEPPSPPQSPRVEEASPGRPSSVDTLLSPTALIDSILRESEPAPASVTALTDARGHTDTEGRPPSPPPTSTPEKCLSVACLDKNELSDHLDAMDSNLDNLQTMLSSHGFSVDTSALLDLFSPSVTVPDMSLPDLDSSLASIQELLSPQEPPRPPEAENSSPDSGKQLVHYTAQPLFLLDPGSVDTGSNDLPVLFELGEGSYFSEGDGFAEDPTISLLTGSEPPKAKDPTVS
Hypoxia-inducible factor 1-alpha (Homo sapiens), sequence (Q16665 whole entry, looked up): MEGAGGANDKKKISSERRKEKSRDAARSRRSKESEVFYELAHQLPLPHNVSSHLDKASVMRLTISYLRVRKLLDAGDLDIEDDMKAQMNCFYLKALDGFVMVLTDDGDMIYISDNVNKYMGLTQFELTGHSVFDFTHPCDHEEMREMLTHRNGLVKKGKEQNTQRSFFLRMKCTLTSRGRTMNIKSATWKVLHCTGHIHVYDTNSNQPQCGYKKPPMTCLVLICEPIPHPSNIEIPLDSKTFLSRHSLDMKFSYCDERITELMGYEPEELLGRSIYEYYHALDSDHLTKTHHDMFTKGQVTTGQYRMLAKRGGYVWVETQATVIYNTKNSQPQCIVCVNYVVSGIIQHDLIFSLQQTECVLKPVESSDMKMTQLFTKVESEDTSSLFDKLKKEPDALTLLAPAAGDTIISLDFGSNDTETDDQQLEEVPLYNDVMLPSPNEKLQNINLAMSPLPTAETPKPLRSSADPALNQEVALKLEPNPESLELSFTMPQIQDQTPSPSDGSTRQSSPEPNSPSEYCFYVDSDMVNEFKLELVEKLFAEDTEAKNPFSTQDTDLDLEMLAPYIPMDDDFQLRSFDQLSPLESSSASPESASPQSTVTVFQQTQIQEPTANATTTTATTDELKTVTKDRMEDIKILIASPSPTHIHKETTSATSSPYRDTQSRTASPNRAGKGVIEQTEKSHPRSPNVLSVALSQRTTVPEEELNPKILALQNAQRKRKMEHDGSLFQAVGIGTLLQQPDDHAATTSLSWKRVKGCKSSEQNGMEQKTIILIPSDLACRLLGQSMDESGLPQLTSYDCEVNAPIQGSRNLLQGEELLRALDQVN
Signal transducer and activator of transcription 3 (Homo sapiens), sequence (P40763 whole entry, looked up): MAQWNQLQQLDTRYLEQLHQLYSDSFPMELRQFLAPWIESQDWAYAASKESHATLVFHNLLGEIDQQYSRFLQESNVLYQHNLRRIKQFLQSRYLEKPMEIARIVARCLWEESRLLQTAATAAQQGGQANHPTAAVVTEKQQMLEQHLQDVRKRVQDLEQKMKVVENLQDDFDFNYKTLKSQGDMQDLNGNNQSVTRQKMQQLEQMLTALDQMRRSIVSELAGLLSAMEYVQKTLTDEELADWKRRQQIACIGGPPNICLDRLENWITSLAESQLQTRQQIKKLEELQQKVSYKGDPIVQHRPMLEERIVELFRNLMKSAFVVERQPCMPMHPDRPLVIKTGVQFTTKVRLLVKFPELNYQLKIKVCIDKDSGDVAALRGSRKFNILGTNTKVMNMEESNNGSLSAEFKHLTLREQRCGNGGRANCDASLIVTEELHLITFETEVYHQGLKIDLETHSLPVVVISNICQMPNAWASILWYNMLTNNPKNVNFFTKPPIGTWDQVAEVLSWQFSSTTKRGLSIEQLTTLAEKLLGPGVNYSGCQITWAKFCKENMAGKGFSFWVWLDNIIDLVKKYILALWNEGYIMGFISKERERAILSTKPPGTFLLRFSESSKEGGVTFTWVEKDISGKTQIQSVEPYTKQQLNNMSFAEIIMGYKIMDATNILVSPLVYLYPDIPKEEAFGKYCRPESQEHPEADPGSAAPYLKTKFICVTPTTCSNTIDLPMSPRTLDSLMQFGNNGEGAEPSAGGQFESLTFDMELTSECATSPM
Bile acid receptor (Homo sapiens), sequence (Q96RI1 whole entry, looked up, the tested form may be a part): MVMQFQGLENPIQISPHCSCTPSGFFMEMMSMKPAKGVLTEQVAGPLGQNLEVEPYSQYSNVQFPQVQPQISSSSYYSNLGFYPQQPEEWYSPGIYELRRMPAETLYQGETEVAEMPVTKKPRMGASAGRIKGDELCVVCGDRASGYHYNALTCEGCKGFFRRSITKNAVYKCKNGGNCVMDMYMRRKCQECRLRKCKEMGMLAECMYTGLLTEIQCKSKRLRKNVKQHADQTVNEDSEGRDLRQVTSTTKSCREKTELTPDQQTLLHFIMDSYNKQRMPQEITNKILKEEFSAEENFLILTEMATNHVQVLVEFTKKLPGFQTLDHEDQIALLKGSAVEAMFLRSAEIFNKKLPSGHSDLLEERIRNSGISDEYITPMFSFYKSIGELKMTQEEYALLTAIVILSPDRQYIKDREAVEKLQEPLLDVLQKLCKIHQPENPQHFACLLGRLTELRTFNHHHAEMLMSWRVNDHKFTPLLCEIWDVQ

By AC50 is commonly meant the concentration at which the activity in the assay is half-maximal. For `O=c1c(O)c(-c2ccc(O)c(O)c2)oc2cc(O)cc(O)c12`, the result in experiment [1], in experiment [2], in experiment [3], in experiment [4], in experiment [5] and in [6] was inactive. Moreover, the outcome in experiment [7], in experiment [8], in experiment [10], in experiment [11], in experiment [12] and in experiment [13] was inactive. Further, the compound was classed as inactive in experiment [14] and in experiment [15]. The AC50 in experiment [9] was 76.2 µM (active).
`COC(=O)c1ccc(O)cc1`: the compound was classed as inactive in [1], in experiment [16], in experiment [2], in experiment [3], in experiment [4] and in experiment [17]. Further, the compound was called inactive in experiment [5], in experiment [18], in experiment [6], in experiment [8], in experiment [9] and in experiment [19]. In addition, the compound was classed as inactive in [11], in experiment [12], in [13], in [14] and in [15].
Consider `O=[N+]([O-])C(CO)(CO)CO`, for which the outcome in experiment [2], in experiment [3], in [4], in [17], in [5] and in experiment [18] was inactive. In addition, the result in [6], in experiment [8], in [19], in [10], in experiment [12] and in [13] was inactive. In addition, the outcome in [14] and in [15] was inactive. In addition, the AC50 in [9] was 48.1 µM (active).
With `C[Si]1(C)O[Si](C)(C)O[Si](C)(C)O[Si](C)(C)O1`, the compound was classed as inactive in [20], in [2], in [3], in [4], in [17] and in experiment [5]. The compound was classed as inactive in experiment [18], in experiment [6], in [7], in [8], in experiment [19] and in experiment [10]. The call in experiment [11], in experiment [12], in experiment [13], in experiment [14] and in experiment [15] was inactive. Also, the AC50 in experiment [9] is 26.6 µM (active).
